# Reference: publication PMC7862700, “An all-to-all approach to the identification of sequence-specific readers for epigenetic DNA modifications on cytosine”
# Assays:
# Experiment in all cases: DAPPL (digital affinity profiling via proximity ligation, sequencing); 10 mM Tris-HCl pH 7.5, 50 mM NaCl, 1 mM DTT, 4% glycerol, room temperature, 30 min; GST-TFs on glutathione beads, 16-mer random dsDNA library, 0.1% formaldehyde crosslink after washing; high values mean tight binding
# FLI1 = target: T1, FLI1 (Homo sapiens, UniProt Q01543 1-452); conditions: protein: recombinant; tags: N-terminal GST; dsDNA, one strand shown
# T1 sequence: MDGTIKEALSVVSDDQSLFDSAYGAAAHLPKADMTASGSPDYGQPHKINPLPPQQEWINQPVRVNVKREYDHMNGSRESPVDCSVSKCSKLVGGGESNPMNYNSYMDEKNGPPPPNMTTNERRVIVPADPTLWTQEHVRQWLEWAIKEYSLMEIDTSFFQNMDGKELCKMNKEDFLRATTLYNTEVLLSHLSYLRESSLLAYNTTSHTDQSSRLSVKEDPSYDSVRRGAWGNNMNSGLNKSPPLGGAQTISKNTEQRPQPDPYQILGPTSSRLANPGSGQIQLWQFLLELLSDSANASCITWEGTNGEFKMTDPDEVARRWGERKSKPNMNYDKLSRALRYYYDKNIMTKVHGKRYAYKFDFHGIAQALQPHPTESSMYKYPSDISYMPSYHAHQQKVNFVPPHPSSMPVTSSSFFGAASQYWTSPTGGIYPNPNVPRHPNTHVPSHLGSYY
# Method in brief: (§1)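 The binding signal reported is, for every hexamer, its read frequency for a factor over its read frequency for the tag-only sample. Reads came from pools of yeast-expressed, GST-fused human transcription factors on glutathione beads, barcoded with DNA and mixed with that sample, which were incubated with 200 nmole of a random double-stranded 16-mer DNA library in Tris/NaCl/DTT/glycerol buffer at room temperature for 30 min. After washing, the pools were crosslinked with 0.1% formaldehyde, proximity-ligated with BsaI/T4 ligase for 1 h at 37 °C, PCR-amplified and sequenced on an Illumina NextSeq500.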
# ELK1 = target: T2, ELK1 (Homo sapiens, UniProt P19419 1-428); conditions: protein: recombinant; tags: N-terminal GST; dsDNA, one strand shown
# T2 sequence: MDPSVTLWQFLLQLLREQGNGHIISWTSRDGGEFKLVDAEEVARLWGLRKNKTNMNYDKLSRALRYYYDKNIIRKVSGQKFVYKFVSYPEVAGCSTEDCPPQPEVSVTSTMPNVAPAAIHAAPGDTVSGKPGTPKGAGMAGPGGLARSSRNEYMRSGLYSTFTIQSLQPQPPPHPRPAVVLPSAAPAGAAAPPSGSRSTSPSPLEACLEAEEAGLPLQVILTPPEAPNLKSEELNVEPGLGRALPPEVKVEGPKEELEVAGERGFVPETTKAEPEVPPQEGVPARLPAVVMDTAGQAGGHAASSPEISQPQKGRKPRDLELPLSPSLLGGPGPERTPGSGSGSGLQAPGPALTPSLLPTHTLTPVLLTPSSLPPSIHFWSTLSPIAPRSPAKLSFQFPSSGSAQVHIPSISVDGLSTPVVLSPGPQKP
# Method in brief: as §1
# GABPA = target: T3, GABPA (Homo sapiens, UniProt Q06546 1-454); conditions: protein: recombinant; tags: N-terminal GST; dsDNA, one strand shown
# T3 sequence: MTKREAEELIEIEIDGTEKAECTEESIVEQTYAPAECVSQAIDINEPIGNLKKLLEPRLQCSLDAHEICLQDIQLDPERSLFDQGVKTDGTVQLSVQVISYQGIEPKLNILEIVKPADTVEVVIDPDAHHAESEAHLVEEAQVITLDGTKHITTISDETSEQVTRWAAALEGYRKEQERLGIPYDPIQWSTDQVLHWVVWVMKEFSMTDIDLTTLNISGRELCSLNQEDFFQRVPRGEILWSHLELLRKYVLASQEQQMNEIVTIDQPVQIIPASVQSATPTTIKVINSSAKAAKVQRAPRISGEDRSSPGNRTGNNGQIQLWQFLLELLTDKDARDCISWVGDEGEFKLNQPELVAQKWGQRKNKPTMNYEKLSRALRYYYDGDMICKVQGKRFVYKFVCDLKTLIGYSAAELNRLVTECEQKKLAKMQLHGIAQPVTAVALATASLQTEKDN
# Method in brief: as §1
# ERG = target: T4, ERG (Homo sapiens, UniProt P11308 1-479); conditions: protein: recombinant; tags: N-terminal GST; dsDNA, one strand shown
# T4 sequence: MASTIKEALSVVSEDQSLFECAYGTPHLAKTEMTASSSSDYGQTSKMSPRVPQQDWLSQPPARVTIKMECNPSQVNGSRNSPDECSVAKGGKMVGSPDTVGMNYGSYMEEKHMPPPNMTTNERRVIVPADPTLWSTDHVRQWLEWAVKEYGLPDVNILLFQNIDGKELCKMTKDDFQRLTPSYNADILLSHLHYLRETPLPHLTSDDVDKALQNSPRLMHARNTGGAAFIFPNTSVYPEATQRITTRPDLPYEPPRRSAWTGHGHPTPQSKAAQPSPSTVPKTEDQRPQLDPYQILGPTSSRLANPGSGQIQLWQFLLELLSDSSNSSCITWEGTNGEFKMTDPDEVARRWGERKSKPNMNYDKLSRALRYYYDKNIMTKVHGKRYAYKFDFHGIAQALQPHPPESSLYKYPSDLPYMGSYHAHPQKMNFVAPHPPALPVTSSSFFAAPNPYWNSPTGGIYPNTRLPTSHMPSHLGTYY
# Method in brief: as §1
# ELF1 = ELF1 (Homo sapiens, UniProt P32519 1-619); conditions: protein: recombinant; tags: N-terminal GST; dsDNA, one strand shown
# Method in brief: as §1
# EHF = target: T5, EHF (Homo sapiens, UniProt Q9NZC4 1-300); conditions: protein: recombinant; tags: N-terminal GST; dsDNA, one strand shown
# T5 sequence: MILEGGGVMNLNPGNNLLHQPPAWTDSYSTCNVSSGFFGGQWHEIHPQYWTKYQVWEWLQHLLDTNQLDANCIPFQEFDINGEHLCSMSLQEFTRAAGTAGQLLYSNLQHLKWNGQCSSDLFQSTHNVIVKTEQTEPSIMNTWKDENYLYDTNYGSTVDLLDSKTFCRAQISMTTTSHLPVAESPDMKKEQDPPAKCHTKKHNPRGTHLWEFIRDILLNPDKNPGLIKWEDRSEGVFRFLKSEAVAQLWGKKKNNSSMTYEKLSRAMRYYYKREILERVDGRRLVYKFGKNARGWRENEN
# Method in brief: as §1
# SPI1 = SPI1 (Homo sapiens, UniProt P17947 1-270); conditions: protein: recombinant; tags: N-terminal GST; dsDNA, one strand shown
# Method in brief: as §1
# SPIB = SPIB (Homo sapiens, UniProt Q01892 1-262); conditions: protein: recombinant; tags: N-terminal GST; dsDNA, one strand shown
# Method in brief: as §1
# ELK3 = target: T6, ELK3 (Homo sapiens, UniProt P41970 1-407); conditions: protein: recombinant; tags: N-terminal GST; dsDNA, one strand shown
# T6 sequence: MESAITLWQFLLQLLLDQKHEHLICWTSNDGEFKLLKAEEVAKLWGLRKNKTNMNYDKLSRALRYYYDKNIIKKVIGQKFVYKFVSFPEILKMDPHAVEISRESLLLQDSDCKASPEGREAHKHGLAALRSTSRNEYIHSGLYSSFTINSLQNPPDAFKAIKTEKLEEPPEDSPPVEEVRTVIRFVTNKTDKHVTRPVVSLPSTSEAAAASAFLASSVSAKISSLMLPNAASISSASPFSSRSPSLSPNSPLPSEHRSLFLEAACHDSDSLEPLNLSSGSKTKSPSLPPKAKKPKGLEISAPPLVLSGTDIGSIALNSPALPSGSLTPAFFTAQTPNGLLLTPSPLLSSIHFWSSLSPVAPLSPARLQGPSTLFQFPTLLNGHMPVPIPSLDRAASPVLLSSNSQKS
# Method in brief: as §1
# FEV = target: T7, FEV (Homo sapiens, UniProt Q99581 1-238); conditions: protein: recombinant; tags: N-terminal GST; dsDNA, one strand shown
# T7 sequence: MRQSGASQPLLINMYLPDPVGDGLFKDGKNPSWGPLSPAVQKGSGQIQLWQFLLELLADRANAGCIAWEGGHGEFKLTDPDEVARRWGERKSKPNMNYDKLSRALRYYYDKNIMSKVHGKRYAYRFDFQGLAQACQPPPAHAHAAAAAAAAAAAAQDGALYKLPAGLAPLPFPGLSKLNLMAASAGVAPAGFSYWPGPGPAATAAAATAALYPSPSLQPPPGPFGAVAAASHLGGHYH
# Method in brief: as §1
# ETV5 = ETV5 (Homo sapiens, UniProt P41161 1-510); conditions: protein: recombinant; tags: N-terminal GST; dsDNA, one strand shown
# Method in brief: as §1
# HSF1 = HSF1 (Homo sapiens, UniProt Q00613 1-529); conditions: protein: recombinant; tags: N-terminal GST; chain copies: 3; dsDNA, one strand shown
# Method in brief: as §1
# SPIC = target: T8, SPIC (Homo sapiens, UniProt Q8N5J4 1-248); conditions: protein: recombinant; tags: N-terminal GST; dsDNA, one strand shown
# T8 sequence: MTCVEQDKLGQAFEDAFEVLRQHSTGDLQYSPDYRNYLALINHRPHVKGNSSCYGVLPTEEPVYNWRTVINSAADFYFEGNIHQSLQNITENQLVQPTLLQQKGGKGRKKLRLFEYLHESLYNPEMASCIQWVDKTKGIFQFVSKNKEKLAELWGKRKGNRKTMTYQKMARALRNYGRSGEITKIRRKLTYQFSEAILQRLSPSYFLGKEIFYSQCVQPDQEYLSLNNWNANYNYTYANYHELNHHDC
# Method in brief: as §1
# ELF4 = ELF4 (Homo sapiens, UniProt Q99607 1-663); conditions: protein: recombinant; tags: N-terminal GST; dsDNA, one strand shown
# Method in brief: as §1
# ELK4 = target: T9, ELK4 (Homo sapiens, UniProt P28324-2 1-405); conditions: protein: recombinant; tags: N-terminal GST; dsDNA, one strand shown
# T9 sequence: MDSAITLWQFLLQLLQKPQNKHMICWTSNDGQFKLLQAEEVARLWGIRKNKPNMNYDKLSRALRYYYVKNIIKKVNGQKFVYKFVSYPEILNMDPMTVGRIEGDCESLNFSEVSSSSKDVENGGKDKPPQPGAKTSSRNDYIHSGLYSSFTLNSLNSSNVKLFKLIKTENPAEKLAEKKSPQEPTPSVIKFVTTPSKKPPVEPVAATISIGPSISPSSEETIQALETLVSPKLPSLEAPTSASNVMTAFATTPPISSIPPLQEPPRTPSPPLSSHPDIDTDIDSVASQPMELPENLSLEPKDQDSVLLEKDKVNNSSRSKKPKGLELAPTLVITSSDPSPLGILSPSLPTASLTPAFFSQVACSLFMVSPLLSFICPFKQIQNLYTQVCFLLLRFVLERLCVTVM
# Method in brief: as §1
# ETV2 = target: T10, ETV2 (Homo sapiens, UniProt O00321 1-342); conditions: protein: recombinant; tags: N-terminal GST; dsDNA, one strand shown
# T10 sequence: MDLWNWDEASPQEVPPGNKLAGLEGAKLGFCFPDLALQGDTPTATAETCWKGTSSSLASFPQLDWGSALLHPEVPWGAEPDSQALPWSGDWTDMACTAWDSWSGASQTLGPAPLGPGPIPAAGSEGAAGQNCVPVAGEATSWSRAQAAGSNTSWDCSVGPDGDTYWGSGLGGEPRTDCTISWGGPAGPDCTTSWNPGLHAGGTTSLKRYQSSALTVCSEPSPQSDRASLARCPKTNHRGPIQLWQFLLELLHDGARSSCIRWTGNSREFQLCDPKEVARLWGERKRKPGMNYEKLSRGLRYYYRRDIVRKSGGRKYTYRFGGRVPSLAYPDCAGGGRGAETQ
# Method in brief: as §1
# ELF3 = target: T11, ELF3 (Homo sapiens, UniProt P78545 1-371); conditions: protein: recombinant; tags: N-terminal GST; dsDNA, one strand shown
# T11 sequence: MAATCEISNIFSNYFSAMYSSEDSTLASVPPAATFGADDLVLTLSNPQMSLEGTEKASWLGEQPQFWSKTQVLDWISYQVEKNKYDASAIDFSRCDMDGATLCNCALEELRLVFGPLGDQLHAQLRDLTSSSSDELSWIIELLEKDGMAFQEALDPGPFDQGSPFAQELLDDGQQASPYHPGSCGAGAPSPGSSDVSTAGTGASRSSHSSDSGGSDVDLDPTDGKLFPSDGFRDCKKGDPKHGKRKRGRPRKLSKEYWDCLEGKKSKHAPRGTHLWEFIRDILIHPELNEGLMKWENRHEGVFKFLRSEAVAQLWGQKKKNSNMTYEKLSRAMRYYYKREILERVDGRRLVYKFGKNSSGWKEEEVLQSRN
# Method in brief: as §1
# CRX = CRX (Homo sapiens, UniProt O43186 1-299); conditions: protein: recombinant; tags: N-terminal GST; dsDNA, one strand shown
# Method in brief: as §1
# ETV1 = ETV1 (Homo sapiens, UniProt P50549 1-477); conditions: protein: recombinant; tags: N-terminal GST; dsDNA, one strand shown
# Method in brief: as §1
# Chain of ELF4 (Q99607 whole entry): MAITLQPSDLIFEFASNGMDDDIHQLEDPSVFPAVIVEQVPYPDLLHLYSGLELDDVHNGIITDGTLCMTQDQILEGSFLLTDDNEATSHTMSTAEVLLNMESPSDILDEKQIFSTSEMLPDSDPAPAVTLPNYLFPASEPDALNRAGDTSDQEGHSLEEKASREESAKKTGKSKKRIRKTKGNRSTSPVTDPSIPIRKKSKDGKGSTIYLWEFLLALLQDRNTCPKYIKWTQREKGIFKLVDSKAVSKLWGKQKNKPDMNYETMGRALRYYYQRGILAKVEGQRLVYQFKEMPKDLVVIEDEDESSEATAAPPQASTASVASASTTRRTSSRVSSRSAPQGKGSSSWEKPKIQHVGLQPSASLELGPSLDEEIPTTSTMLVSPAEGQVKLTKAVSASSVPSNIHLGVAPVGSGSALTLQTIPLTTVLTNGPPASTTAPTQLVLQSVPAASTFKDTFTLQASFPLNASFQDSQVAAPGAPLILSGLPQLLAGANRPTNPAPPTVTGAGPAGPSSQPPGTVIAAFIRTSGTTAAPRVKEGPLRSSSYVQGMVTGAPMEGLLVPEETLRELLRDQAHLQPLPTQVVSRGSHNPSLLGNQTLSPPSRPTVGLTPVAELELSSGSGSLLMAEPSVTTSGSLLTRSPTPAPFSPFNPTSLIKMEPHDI
# Chain of HSF1 (Q00613 whole entry): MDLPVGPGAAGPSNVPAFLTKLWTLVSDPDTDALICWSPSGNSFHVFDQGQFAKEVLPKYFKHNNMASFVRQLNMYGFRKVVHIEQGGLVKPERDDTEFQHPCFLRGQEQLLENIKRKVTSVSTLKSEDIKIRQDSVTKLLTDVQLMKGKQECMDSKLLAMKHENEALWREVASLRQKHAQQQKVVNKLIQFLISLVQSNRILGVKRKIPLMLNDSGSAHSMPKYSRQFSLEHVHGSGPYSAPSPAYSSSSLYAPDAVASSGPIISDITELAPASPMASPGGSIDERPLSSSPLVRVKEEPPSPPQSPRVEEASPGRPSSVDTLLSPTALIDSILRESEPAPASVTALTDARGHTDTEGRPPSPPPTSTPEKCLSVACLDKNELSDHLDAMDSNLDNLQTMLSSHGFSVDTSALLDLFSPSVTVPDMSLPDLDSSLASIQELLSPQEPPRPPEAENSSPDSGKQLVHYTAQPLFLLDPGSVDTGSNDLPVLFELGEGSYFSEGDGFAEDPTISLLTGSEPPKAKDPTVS
# Chain of SPIB (Q01892 whole entry): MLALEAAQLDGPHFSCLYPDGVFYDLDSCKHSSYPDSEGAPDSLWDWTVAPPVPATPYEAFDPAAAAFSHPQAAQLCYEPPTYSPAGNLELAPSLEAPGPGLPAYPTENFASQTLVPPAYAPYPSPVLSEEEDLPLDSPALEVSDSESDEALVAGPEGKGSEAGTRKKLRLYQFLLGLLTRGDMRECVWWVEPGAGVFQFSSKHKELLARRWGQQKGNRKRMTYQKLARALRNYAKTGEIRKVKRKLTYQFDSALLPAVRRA
# Chain of CRX (O43186 whole entry): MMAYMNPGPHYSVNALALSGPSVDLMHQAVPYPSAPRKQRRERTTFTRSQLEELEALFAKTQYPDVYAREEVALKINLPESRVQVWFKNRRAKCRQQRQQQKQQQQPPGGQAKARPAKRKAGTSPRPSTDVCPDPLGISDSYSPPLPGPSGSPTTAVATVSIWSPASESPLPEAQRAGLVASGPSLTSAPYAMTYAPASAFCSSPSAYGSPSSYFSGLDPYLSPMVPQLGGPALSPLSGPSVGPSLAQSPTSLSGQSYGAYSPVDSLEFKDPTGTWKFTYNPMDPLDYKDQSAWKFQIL
# Chain of ELF1 (P32519 whole entry): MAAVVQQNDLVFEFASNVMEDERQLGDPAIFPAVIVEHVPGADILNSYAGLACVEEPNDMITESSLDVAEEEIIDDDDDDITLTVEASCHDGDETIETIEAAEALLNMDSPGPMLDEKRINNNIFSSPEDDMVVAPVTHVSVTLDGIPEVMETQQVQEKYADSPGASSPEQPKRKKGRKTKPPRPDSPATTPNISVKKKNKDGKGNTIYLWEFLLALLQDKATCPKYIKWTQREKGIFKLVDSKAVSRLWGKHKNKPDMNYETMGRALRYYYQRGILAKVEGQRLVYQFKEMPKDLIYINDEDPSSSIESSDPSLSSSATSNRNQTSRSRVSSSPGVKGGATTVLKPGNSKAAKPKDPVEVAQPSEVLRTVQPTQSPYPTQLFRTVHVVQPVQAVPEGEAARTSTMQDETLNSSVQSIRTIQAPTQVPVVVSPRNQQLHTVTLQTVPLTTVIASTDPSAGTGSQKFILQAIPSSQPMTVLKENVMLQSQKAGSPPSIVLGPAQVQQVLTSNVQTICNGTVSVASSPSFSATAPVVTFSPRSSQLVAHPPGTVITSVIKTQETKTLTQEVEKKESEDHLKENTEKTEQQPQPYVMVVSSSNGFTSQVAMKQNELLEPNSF
# Chain of ETV1 (P50549 whole entry): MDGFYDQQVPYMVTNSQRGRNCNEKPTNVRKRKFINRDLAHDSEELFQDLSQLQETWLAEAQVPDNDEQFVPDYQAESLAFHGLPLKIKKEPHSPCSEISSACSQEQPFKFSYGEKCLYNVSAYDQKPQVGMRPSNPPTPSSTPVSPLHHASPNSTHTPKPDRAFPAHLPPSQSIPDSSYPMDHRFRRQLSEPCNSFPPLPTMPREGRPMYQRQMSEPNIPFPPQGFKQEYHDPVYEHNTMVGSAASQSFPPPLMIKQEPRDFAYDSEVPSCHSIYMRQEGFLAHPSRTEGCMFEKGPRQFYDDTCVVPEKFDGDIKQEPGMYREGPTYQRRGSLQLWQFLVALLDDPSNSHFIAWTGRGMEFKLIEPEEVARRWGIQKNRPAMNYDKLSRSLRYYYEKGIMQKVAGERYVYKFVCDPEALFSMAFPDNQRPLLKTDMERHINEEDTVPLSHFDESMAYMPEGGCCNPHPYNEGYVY
# Chain of ETV5 (P41161 whole entry): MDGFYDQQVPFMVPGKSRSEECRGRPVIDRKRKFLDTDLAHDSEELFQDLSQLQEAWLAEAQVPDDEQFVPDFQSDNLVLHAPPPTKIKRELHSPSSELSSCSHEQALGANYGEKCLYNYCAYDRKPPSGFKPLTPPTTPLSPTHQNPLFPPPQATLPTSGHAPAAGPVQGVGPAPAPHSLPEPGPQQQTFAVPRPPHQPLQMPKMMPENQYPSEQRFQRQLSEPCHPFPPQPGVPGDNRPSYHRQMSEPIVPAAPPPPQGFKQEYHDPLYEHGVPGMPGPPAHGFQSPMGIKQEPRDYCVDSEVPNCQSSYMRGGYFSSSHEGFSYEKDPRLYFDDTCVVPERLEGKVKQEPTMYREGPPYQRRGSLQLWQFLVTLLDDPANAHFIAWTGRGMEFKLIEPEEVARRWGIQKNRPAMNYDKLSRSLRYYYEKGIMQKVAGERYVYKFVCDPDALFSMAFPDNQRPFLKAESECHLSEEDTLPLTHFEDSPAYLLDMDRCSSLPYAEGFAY
sequence,measurement,setting,value
TCCATT,binding signal,FLI1,"1.34 fold enrichment (6-mer frequency, TF over GST control)"
same,binding signal,ELK1,"1.16 fold enrichment (6-mer frequency, TF over GST control)"
same,binding signal,GABPA,"1.3 fold enrichment (6-mer frequency, TF over GST control)"
same,binding signal,ERG,"1.31 fold enrichment (6-mer frequency, TF over GST control)"
same,binding signal,ELF1,"1.26 fold enrichment (6-mer frequency, TF over GST control)"
same,binding signal,EHF,"1.27 fold enrichment (6-mer frequency, TF over GST control)"
same,binding signal,SPI1,"1.33 fold enrichment (6-mer frequency, TF over GST control)"
same,binding signal,SPIB,"1.39 fold enrichment (6-mer frequency, TF over GST control)"
same,binding signal,ELK3,"1.26 fold enrichment (6-mer frequency, TF over GST control)"
same,binding signal,FEV,"1.31 fold enrichment (6-mer frequency, TF over GST control)"
same,binding signal,ETV5,"1.36 fold enrichment (6-mer frequency, TF over GST control)"
same,binding signal,HSF1,"1.4 fold enrichment (6-mer frequency, TF over GST control)"
same,binding signal,SPIC,"1.31 fold enrichment (6-mer frequency, TF over GST control)"
same,binding signal,ELF4,"1.29 fold enrichment (6-mer frequency, TF over GST control)"
same,binding signal,ELK4,"1.37 fold enrichment (6-mer frequency, TF over GST control)"
same,binding signal,ETV2,"1.19 fold enrichment (6-mer frequency, TF over GST control)"
same,binding signal,ELF3,"1.27 fold enrichment (6-mer frequency, TF over GST control)"
same,binding signal,CRX,"1.35 fold enrichment (6-mer frequency, TF over GST control)"
same,binding signal,ETV1,"1.26 fold enrichment (6-mer frequency, TF over GST control)"
